In all, about 310,000 compounds went through this assay and about 11,000 (3.5%) were called active. Another 8% or so got no clear call; they are omitted. The sample as a whole holds a higher share of actives than the screen did. Unmarked numbers belong to inactive results. Calls come from the whole dose curve; as a rule, active = well fitted inhibition curve with a large enough effect; inconclusive = small, poorly fitted or top-dose-only effect, or effect the other way; inactive = flat fitted curve, though single readings scatter.
% is set by controls: 0 for no effect and ±100 for the full control effect; potency is the fitted concentration of half-maximal effect.

A short description of this assay: VP16 counterscreen qHTS for inhibitors of ROR gamma transcriptional activity. Note: nearly all actives have a fitted effect of over 50% in size. To be noted: Drosophila S2 Gal4-VP16 UAS-luciferase, luminescence, 20 h; series mostly up to 53.6 µM; activity, negative = inhibition: at the top concentration. The source says:
NIH Molecular Libraries Probe Production Network [MLPCN]
NIH Chemical Genomics Center [NCGC]
Assay Provider: Dan Littman, New York University
The retinoic acid-related orphan receptor (ROR) gamma is a transcription factor that has a central role in the differentiation of Th17 cells, a subset of T helper cells that secrete the inflammatory cytokines IL-17, IL-17F, and IL-22. Th17 cells have been implicated in graft versus host disease, autoimmune disease and asthma. ROR gamma is induced in naive T helper cells in the presence of TGF-beta combined with IL-6, IL-21, or IL-23, and thereafter directs the expression of the Th17 lineage cytokines. To identify nonspecific inhibitors, a Drosophila Schneider cell line was stably transfected with two vectors: a gene expressing a fusion of the Gal4 DNA binding domain and VP16 transactivation domain under the control of the metallothionine promoter and a Photinus luciferase reporter regulated by the Gal4 binding site enhancer, UAS. […] Small molecule inhibitors that inhibit components common to the RORgt and VP16 assays, such as the Gal4 DNA binding domain or the UAS luciferase reporter, will be active in both assays and thus scored as nonspecific.
For screening, 600 cells in 4 uL/well were dispensed into white solid 1536-well plates (Grenier) using a solenoid-based dispenser. Following transfer of 23 nL compound or DMSO vehicle by a pin tool, the plates were incubated 1 hr at ambient temperature, and 1 uL/well copper sulfate (700 uM final concentration) was added. The plates were centrifuged 15 s at 1000 RPM and incubated 20 hr at ambient temperature. After addition of 1.5 uL Photinus luciferase detection reagent, the plates were incubated 10 min at ambient temperature and then read by a ViewLux (Perkin Elmer) to detect luminescence.
Consider `COc1cc(-n2c(=S)[nH]c3ccc(C)cc3c2=O)c(Cl)cc1Cl`, for which the Potency was 5.62 µM (active).

Regarding `O=c1oc2ccccc2c(O)c1C(c1ccccc1O)c1c(O)c2ccccc2oc1=O`, the “activity, negative = inhibition” value is -0.571%. Still for that read-out and setting: in the case of `c1ccc(CN2CC[C@@]3(CCCNC3)C2)cc1` it was -2.59%. Take `Clc1ccc([C@@H]2C[C@H]3CC[C@@H]2N3)cn1`: the “activity, negative = inhibition” value was 5.01%. On the same count and under the same terms, in the case of `COC([CH2][Hg])CNC(=O)c1ccccc1OCC(=O)O` (configuration not stated) it was 3.54%; in that of `C[C@H]1CC[C@@]2(NC1)O[C@@H]1C[C@H]3[C@@H]4CC=C5C[C@@H](O)CC[C@]5(C)[C@@H]4CC[C@]3(C)[C@@H]1[C@@H]2C`, -5.63% [at 17 µM]; in that of `CCCCC(=O)N/N=C/c1c(O)n(CCC2=CCCCC2)c(=O)[nH]c1=O`, 1.97%. Consider `CC[C@H]1CN2CCc3cc(OC)c(OC)cc3[C@@H]2C[C@@H]1C[C@H]1NCCc2cc(OC)c(OC)cc21`, for which the Potency was 1.26 µM (active). For the compound `C=CC#N`, the “activity, negative = inhibition” value is 10.3%. Consider `CNC(C)[C@@H](O)c1ccccc1` (some centres not stated), for which the “activity, negative = inhibition” value was 9.08%. Still for that read-out and setting: with `CC(C)(c1ccc(OC[C@@H]2CO2)cc1)c1ccc(OC[C@H]2CO2)cc1` the figure was 1.63%; with `O=P1(Oc2ccccc2)CC(O)C(O)C(COCc2ccccc2)O1` (configuration not stated), -5.85%; with `CC(C)(O)c1[se]c2ccccc2c1I`, -17.8%.

`Nc1ccc(-c2ccc(N)c(N)c2)cc1N`: the “activity, negative = inhibition” value was 15.7%. For the compound `CC(C)(Cc1c[nH]c2ccc(Cl)cc12)NCCOc1ccccc1OCC1CC1`, the Potency is 15.8 µM (active). As for `COc1cc2c(cc1OC)[C@@H]1C(=O)c3ccc(O)c(CC=C(C)C)c3OC1CO2` (some centres not stated), the “activity, negative = inhibition” value was -2.2%. The same measure, in the same setting: with `CCCCC(=O)N/N=C/c1c(O)n(-c2ccccc2)c(=O)[nH]c1=O` the figure was 1.03%. As to `CC(Cl)Cl`, the “activity, negative = inhibition” value was 4.63%. On the same count and under the same terms, in the case of `COc1cccc(N2C(=O)NC(=O)/C(=C\c3ccc([N+](=O)[O-])s3)C2=O)c1` it was -11.7%; in that of `CCN1C[C@]2(C)CC[C@H](O)[C@@]34[C@@H]5CC6[C@@H](OC)C[C@@](O)([C@@H]5[C@@H]6O)[C@H](C[C@@H]23)[C@H]14`, 2.08% [at 17 µM]. Turning to `CCCCC(=O)N/N=C/c1c(O)n(CC)c(=S)n(CC)c1=O`, the Potency is 3.16 µM (active). `Cc1cccc([C@H](C)c2cnc[nH]2)c1C`: the “activity, negative = inhibition” value was 3.21%. The same measure, in the same setting: with `N#Cc1cc(Br)c(O)c(Br)c1` the figure was -13.2%. Regarding `N#CC(C#N)=Cc1cc(O)c(O)c([N+](=O)[O-])c1`, the Potency is 22.4 µM (active). Take `CC(=O)[O][Sn]([c]1ccccc1)([c]1ccccc1)[c]1ccccc1`: the Potency is 3.55 µM (active).

In the case of `COc1cccc(-c2nc3ccc(N4CCN(C)CC4)cc3[nH]2)c1`, the Potency was 2 µM (active). In the case of `Cc1ccc(NC(=O)CN(C)CC(=O)Nc2cccc(F)c2)cc1[N+](=O)[O-]`, the Potency is 4.47 µM (active). Regarding `N#Cc1c(Cl)c(Cl)c(Cl)c(C#N)c1Cl`, the Potency was 1.78 µM (active).

Regarding `CN(C)C[C@H]1CCCC[C@]1(O)c1cccc(O)c1`, the “activity, negative = inhibition” value is -7.52%. For the compound `C[C@@]12CC[C@H]3[C@@H](CC[C@]4(O)C[C@H](O)CC[C@@]34C=O)[C@]1(O)CC[C@@H]2C1=CC(=O)OC1`, the “activity, negative = inhibition” value was 4.3% [at 17 µM]. On to `CC(=O)c1c(O)c(C)c(O)c(Cc2c(O)c3c(c(C(=O)/C=C\c4ccccc4)c2O)OC(C)(C)C=C3)c1O`, for which the “activity, negative = inhibition” value is -0.988%. In the case of `CN1C2CC3CC1C(O3)C2O` (configuration not stated), the “activity, negative = inhibition” value is 7.32%. Still for that read-out and setting: with `CN1CCCC(=C(c2cccs2)c2cccs2)C1` the figure was -0.628%. As to `COC(=O)N1C(c2ccccc2)C1c1ccccc1` (configuration not stated), the “activity, negative = inhibition” value is 9.71%. Same read-out and setting: in the case of `CN1CCN(c2cc(N3CCNCC3)ccc2[N+](=O)[O-])CC1` it was -5.63%; in that of `N[C@H](Cc1o[nH]c(=O)c1Cl)C(=O)O`, -10.8%.

For the compound `CCCCC#N`, the “activity, negative = inhibition” value was 10.3%. The same measure, in the same setting: with `ClCCBr` the figure was -6.24%; with `CC1=CC(=O)C2=C(C)C[C@H](O)[C@H]3[C@H](C)C(=O)O[C@@H]3C12` (some centres not stated), -4.17%; with `C/C(=C\C=C/[C@@H](C)C(=O)O)[C@H]1CN[C@H](C(=O)O)[C@@H]1CC(=O)O`, -2.02%. For `NC[C@H](O)c1ccc(O)cc1`, the “activity, negative = inhibition” value was 4.06% [at 17 µM]. `Cc1cccc(N2C(=O)NC(=O)/C(=C\c3cnn(-c4ccccc4)c3)C2=O)c1`: the Potency was 12.6 µM (active).

Values taken from PubChem BioAssay AID2546 (National Center for Advancing Translational Sciences (NCATS), 2010).
